PubChem BioAssay AID720513 (Broad Institute, 2013)
The campaign covered roughly 2,100 compounds. About 480 (23%) were called active. Inconclusive results (about 5%) are left out.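 Rule for the calls: active = fitted curve reaches 40% activation at or below the top valid concentration, in every replicate test; inconclusive = replicate tests disagree on the call; inactive = the rest, including activity in the opposite direction.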 A selection follows. Entries with a potency or affinity are not part of this list.

Test: PGC1a acetylation increase, cellular AlphaLISA – cell-based, cherry-picked samples, set 6, dose response (AID 720513);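 note: cells made to overexpress flag tagged PGC1a plus GCN5 acetyltransferase by viral infection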
Conditions: U2OS PGC1a acetylation AlphaLISA, overnight, 0 = neutral, -100 = inhibitor control; series mostly up to 19.5 µM; activation (acetylation increase): at the top concentration

Activation (acetylation increase), inactive:
O=C1CCN(S(=O)(=O)c2ccc(Cl)cc2)N1 22.7%
Cc1cc(C)n(CCc2nc3c4ccccc4n(CC#N)c(=O)n3n2)n1 0.376%
Cc1ccc(C(=O)Cn2c(C(=O)OCCO)cc3ccccc32)cc1 28.5%
COc1cc(C(=O)O)ccc1Cl -5.01%
Cc1ccc(Cn2ncc(Cl)c(Cl)c2=O)cc1 -95.1%
Cc1ccc(S(=O)(=O)Nc2ccc3c(c2)C(=O)N([C@H](C)CO)C[C@@H](C)[C@@H](CN(C)C(=O)NC(C)C)OCCCC[C@H](C)O3)cc1 31%
Cc1noc(C)c1S(=O)(=O)Nc1ccc2c(c1)C(=O)N([C@@H](C)CO)C[C@@H](C)[C@@H](CN(C)CC1CCCCC1)OCCCC[C@@H](C)O2 22.1%
C[C@H](CO)N1C[C@H](C)[C@@H](CN(C)C(=O)Nc2cccc3ccccc23)OCCCC[C@H](C)Oc2ccc(N(C)C)cc2C1=O 20%
Cc1ccc(S(=O)(=O)Nc2ccc3c(c2)C(=O)N([C@H](C)CO)C[C@H](C)[C@H](CN(C)C(=O)NC(C)C)OCCCC[C@@H](C)O3)cc1 -12.8% [at 21 µM]
C[C@H]1CCCCO[C@H](CN(C)C(=O)Nc2cccc3ccccc23)[C@@H](C)CN([C@@H](C)CO)C(=O)c2cc(N(C)C)ccc2O1 26.8%
Cc1noc(C)c1S(=O)(=O)Nc1ccc2c(c1)C(=O)N([C@H](C)CO)C[C@@H](C)[C@@H](CN(C)S(=O)(=O)c1cccs1)OCCCC[C@H](C)O2 35.5%
COc1ccc(NC(=O)Nc2ccc3c(c2)C(=O)N([C@H](C)CO)C[C@H](C)[C@@H](CN(C)S(=O)(=O)c2ccc(Cl)cc2)O3)cc1 0.725%
C=C1CCN(c2ccc(C(=O)NCc3ccccc3)cc2[N+](=O)[O-])CC1 6.43%
C[C@H]1CN([C@@H](C)CO)C(=O)Cc2cc(NS(=O)(=O)c3ccc(Cl)cc3)ccc2O[C@H]1CN(C)Cc1ccc(-c2ccccc2)cc1 35.3%
O=C(Nc1ccc(Cl)c(Cl)c1)N[C@@H]1CC[C@H](CCn2cc(C3CC3)nn2)O[C@H]1CO 8.37%
O=S(=O)(N[C@@H]1CC[C@@H](CCNS(=O)(=O)c2ccccc2Cl)O[C@H]1CO)c1ccccc1 15%
C[C@@H]1CN([C@@H](C)CO)S(=O)(=O)c2ccc(-c3ccc(C#N)cc3)cc2O[C@H]1CN(C)C(=O)CN(C)C -16.6%
CC(C)C#Cc1cnc2c(c1)C(=O)N([C@@H](C)CO)C[C@@H](C)[C@@H](CN(C)C(=O)CN1CCOCC1)O2 31%
CCCN(CC)c1ncnc2[nH]ncc12 -16.1%
CCCOC1CCCN(C(=O)c2cc(Cl)c(Cl)cc2C(=O)O)C1 (centres undefined) 5.2%
COc1ccc(-n2nc(C#N)c(Cl)cc2=O)cc1 -97.3%
C[C@H](CO)N1C[C@H](C)[C@H](CN(C)Cc2ccc(Oc3ccccc3)cc2)Oc2c(NC(=O)Nc3ccc4c(c3)OCO4)cccc2C1=O -63.5%
Cc1ccc(N2C(=O)c3ccccc3NC2C(C)Cc2ccc3c(c2)OCO3)cc1 (centres undefined) 11.5%
Cc1ccc(S(=O)(=O)N(C)C[C@@H]2OCCCC[C@H](C)Oc3ccc(NS(C)(=O)=O)cc3C(=O)N([C@@H](C)CO)C[C@@H]2C)cc1 30.4%
Cc1nc2ccccc2n2c(O)c(CC(=O)O)cc12 27.1%
Cc1ccc(S(=O)(=O)N(C)C[C@H]2OCCCC[C@H](C)Oc3ccc(N(C)C)cc3C(=O)N([C@H](C)CO)C[C@@H]2C)cc1 26.9%
C(=C\c1ccccc1)/CN1CCN(C(c2ccnc3ccccc23)c2nnnn2C2CCCCC2)CC1 (centres undefined) -15.6%
COc1cccc(CNC(=O)CCC2CCCN(Cc3ccc(OC(F)F)cc3)C2)c1 (centres undefined) 36.4%
COc1ccc(C[C@@H]2OC3(C=CC(=O)C=C3)O[C@H]2Cc2ccc(OC)cc2)cc1 -102%
CC(=O)N(CCC(Cc1ccccc1)c1ccc2c(c1)OCO2)Cc1ccccc1F (centres undefined) 28.5%
O=C(CN1CCOCC1)N[C@H]1CC[C@H](CCNC(=O)Nc2cc(F)ccc2F)O[C@H]1CO -4.65%
Cn1c(C(C#N)C(=O)c2sc3ccccc3c2Cl)nc2ccccc21 (centres undefined) 4.54%
CCC(=O)N1CCN(c2ccc(Cl)cc2NC(=O)c2ccc([N+](=O)[O-])o2)CC1 3.87%
CC(c1ccccc1)C1CC(=O)N(c2ccc([N+](=O)[O-])cc2)C1=O (centres undefined) 11.3%
Cc1ccc(N2CCN(CC(O)COC3CCCCC3)CC2)cc1 (centres undefined) 29.2%
CC1CCCN(C(=O)Cc2ccc(F)cc2)C1 (centres undefined) -34.7%
Cc1cccc(N2CCN(CC3CCCCC3)CC2)c1C 16.9% [at 10 µM]
CN1CCN(c2ccc([N+](=O)[O-])cc2C(=O)Nc2ccccc2)CC1 14.4%
CC(C)C(NC(=O)c1ccc(C(C)(C)C)cc1)C(=O)O (centres undefined) 43%
C[C@@H]1CCCCO[C@H](CN(C)C(=O)NC2CCCCC2)[C@@H](C)CN([C@@H](C)CO)C(=O)c2cc(NC(=O)NC3CCCCC3)ccc2O1 -13.8%
N#Cc1c(-c2ccccc2)c(-c2ccccc2)nn(CC(=O)NNC(=O)Nc2ccc(Cl)cc2)c1=O 6.86%
O=C(c1nc2nc(-c3ccccc3)cc(C(F)(F)F)n2n1)N1CCCCC1 -6.13%
CC[C@H](C)[C@H](NC(=O)c1ccc(Cl)cc1)C(=O)OCC(=O)c1ccc2c(c1)NC(=O)CO2 -58.8%
COc1cccc(CN2CCC(CO)(CC3CCCCO3)CC2)c1 (centres undefined) 10.6%
OCC1(Cc2ccc(F)cc2F)CCCN(Cc2ccc(Cl)cc2)C1 (centres undefined) 21.8%
N#Cc1cccc(-c2ccc(C3[C@@H]4CN(Cc5ccccc5F)C[C@H]3N4)cc2)c1 (some centres undefined) -96.5% [at 21 µM]
COc1cccc(C2c3[nH]c4ccccc4c3CCN2Cc2cnc(C)s2)c1OC (centres undefined) 14.4%
CCc1nccn1S(=O)(=O)c1cc(C)c(OC)cc1C 19%
COc1ccc(NC(=O)N[C@H]2CC[C@@H](CCn3cc(-c4ccccc4F)nn3)O[C@H]2CO)cc1 7.45%
CN(C)S(=O)(=O)c1cc(NC(=O)CN2CCc3ccccc32)ccc1Cl 21.9%
CCOCCCNC(=O)C1CCN(C(=O)Nc2ccc(C)cc2)CC1 8.6%
CC(C(=O)N1CCc2ccccc2C1)N(c1ccccc1)S(C)(=O)=O (centres undefined) -5.83%
CCOC(=O)c1ccc(NC(=O)CCS(=O)(=O)c2ccc(Br)s2)cc1 16.1%
Cc1cc(=O)[nH]c(SCC(=O)N2CCc3ccccc3C2)n1 -6.79%
CCOC(=O)c1cnn(-c2ccccc2)c1-n1cccc1C(=O)C(=O)Nc1ccc(F)cc1 22.3%
CC(C)Oc1ccc2nnnn2n1 -8.35%
CCCSCC(=O)Nc1ncc2c(n1)-c1ccccc1CC2 -13.2%
C[C@H]1CN([C@@H](C)CO)S(=O)(=O)c2ccc(C#CC3CCCCC3)cc2O[C@@H]1CN(C)Cc1cccnc1 -61.9%
CCc1nc(SCC(=O)N2c3ccccc3Sc3ccccc32)c2ccccc2n1 -8.97%
O=C(c1ccco1)N1CCN(C(=O)N2c3ccccc3Sc3ccccc32)CC1 7.72%
O=c1[nH]c2ccccc2nc1/C=C/c1ccc(O)cc1 33.7% [at 10 µM]
C[C@H]1CN([C@@H](C)CO)C(=O)c2cccc(NC(=O)Nc3ccc(F)cc3)c2O[C@@H]1CN(C)S(=O)(=O)c1cn(C)cn1 -10.4%
C[C@H](NS(=O)(=O)c1ccc2c(c1)OCCCO2)C(=O)N1CCN(Cc2ccccc2)CC1 -16.9%
COc1ccc2c(-c3ccccc3)cc(=O)[nH]c2c1 5.67%
O=C(c1cc(-c2ccccc2)nc2ccccc12)N1N=C(C(F)F)CC1(O)C(F)F (centres undefined) -4.21%
C=CCn1c(SCC(=O)Nc2ccc(C(=O)O)cc2)nnc1-c1cccnc1 -17.5%
COc1ccc(NC(=O)N[C@@H]2C=C[C@@H](CC(=O)NCc3ccccn3)O[C@@H]2CO)cc1 8.22%
COc1ccc(C2(NC(C)=O)CCN(C(=O)CCC(=O)O)CC2)cc1 0.064%
CCN(C(=O)C1CC1)C1CCS(=O)(=O)C1 (centres undefined) -3.69%
CN(c1ncnc(N)c1[N+](=O)[O-])C1CCS(=O)(=O)C1 (centres undefined) -8.48%
COCC(=O)Nc1ccc2c(c1)OC[C@@H](C)N(C(=O)c1ccccn1)C[C@@H](C)[C@@H](OC)CN(C)C2=O 16.6%
CC1CCCCC1NC(=O)C1CCN(S(=O)(=O)N2CCOCC2)CC1 (centres undefined) 27.5%
C[C@H](CO)N1C[C@H](C)[C@@H](CN(C)CC2CC2)Oc2cc(-c3cccnc3)ccc2S1(=O)=O -23.9%
CCSc1nnc(NC(=O)CSC2=NCCS2)s1 1.43%
COc1cccc(N2C(=O)CC(N3CCC(c4nc5ccccc5[nH]4)CC3)C2=O)c1 (centres undefined) -0.89%
O=C(Cc1ccncc1)NCC[C@H]1CC[C@@H](NC(=O)C2CC2)[C@H](CO)O1 -0.064% [at 21 µM]
CCOC(=O)C1=C(CNCc2ccc(C)cc2)NC(=O)NC1c1cc(C)ccc1C (centres undefined) -10.4%
CCN(CC)S(=O)(=O)c1cccc(-c2nnc(SCc3ncc(-c4ccccc4)o3)n2C)c1 13.4%
Cc1nc2ccc(C(=O)Nc3ccccc3Cl)cc2s1 17%
NC(=O)NC(=O)Nc1ccccc1Cl 9.99%
CCN(CC)C(=O)[C@H]1CC(CC(=O)NCc2cccc(C(F)(F)F)c2)C(=O)N2CCc3c([nH]c4ccccc34)[C@]12C (some centres undefined) -31.4%
CC(=O)Nc1ccc(S(=O)(=O)N2CCN(c3ccccn3)CC2)cc1 -5.59%
O=C(CCNC(=O)C1CCN(S(=O)(=O)c2ccc(F)cc2)CC1)NCc1ccccc1Cl -1.53%
N#Cc1cc2c(=O)n3ccccc3nc2n(Cc2cccnc2)c1=O 5.98%
O=C1C2C3CCC(C3)C2C(=O)N1CNc1ccc(F)cc1 (centres undefined) -2.1%
O=c1cc(CSc2ccccn2)[nH]c(=O)[nH]1 -18.7%
Cc1nc2[nH]c(=O)c3c(n2n1)NC1=C(C(=O)CC(C)(C)C1)C3c1ccccc1 (centres undefined) 14.3% [at 10 µM]
O=[N+]([O-])c1ccc(Oc2cccc(F)c2)c2ccncc12 -24.5%
Cc1cccc(S(=O)(=O)N(C)C[C@@H]2OCc3cn(nn3)CCCC(=O)N([C@@H](C)CO)C[C@H]2C)c1 -2.84%
O=C(OCn1ncc(Cl)c(Cl)c1=O)c1ccc(C(F)(F)F)cc1 -30.8%
O=C(NC1CCCN(Cc2ccc(Cl)cc2)C1)c1ccccc1C(F)(F)F (centres undefined) 19.9%
CCc1nc(N)nc(N)c1-c1ccc(Cl)cc1 -18.4%
CCOC(=O)C1CCN(C2=NC(=O)/C(=C/c3ccc(O)cc3)S2)CC1 -3.08%
Cc1cccc2cc(CN(Cc3nnnn3Cc3ccco3)C3CCCC3)c3nnnn3c12 6.98%
COc1cccc2c1C(CO)N1C(C#N)C3CC(C(=O)O)C(C1C2)N3C (centres undefined) -55.3%
Cc1cccc(-n2c(CNC(=O)c3cccc([N+](=O)[O-])c3C)n[nH]c2=S)c1 15.6%
COc1cccc(N(CC(=O)N2CCN(Cc3ccccc3)CC2)S(C)(=O)=O)c1 23.1%
CCC(C)(C)n1nnnc1C(c1cccnc1)N1CCCC(C)C1 (centres undefined) 3.35%
C[C@H](CO)N1C[C@H](C)[C@@H](CN(C)C(=O)C2CCCCC2)Oc2cc(C#Cc3ccncc3)ccc2S1(=O)=O -89.9%
COc1ccc(NC(=O)/C(Cl)=C(/Cl)S(=O)Cc2ccccc2)cn1 (centres undefined) -114%
O=C(Nc1ccc2c(c1)C(=O)N(c1ccccc1)C2=O)c1cccs1 -23.8%
O=C(CNC(=O)c1sc2ccccc2c1Cl)NCc1ccccc1 8.91%
Cc1cccc(N(CC(=O)NC(C)(C)C)C(=O)CNC(=O)c2cccs2)c1 17%
CN(C)C(=O)C[C@@H]1C=C[C@@H](NS(=O)(=O)c2ccccc2)[C@@H](CO)O1 -4.45%
CO[C@@H]1CN(C)C(=O)c2ccc(NC(=O)Nc3c(C)noc3C)cc2OC[C@H](C)N(CC2CC2)C[C@@H]1C -2.51%
CCS(=O)(=O)c1ccc(O)c(NC(=O)COc2ccc(Br)cc2)c1 5.32%
O=C(CSc1nnnn1-c1ccc(F)cc1)NNC(=O)c1ccco1 -9.31%
CC(=O)Nc1ccc(NC(=O)c2cc(=O)c3ccccc3o2)cc1 -0.676%
Cc1cc(=O)[nH]c2c1c(C)nn2C1CCCC1 -7.95%
